Measured values as given in PubChem BioAssay (NCATS).
Records with an inconclusive call do not appear. Calls of active or inactive are those of the source. Unless noted, calls follow the shape of the dose curve; as a rule, active = well fitted cell-killing curve with a large enough effect; inconclusive = small, poorly fitted or top-dose-only effect; inactive = flat fitted curve, though single readings scatter.

Columns and labels:
[1] = Cell Viability - LYMP2-020 (AID 986);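 also: series mostly up to about 92 µM; plate controls were DMSO only for no effect and tetraoctylammonium bromide at 92 µM for full effect; nearly all actives have a fitted effect of over 55% in size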
Summary of the method: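 Human lymphoblastoid LYMP2-020 cells (2500/well) preincubated 5 h at 37 C, then treated 24 h at 37 C. Viability measured as intracellular ATP by CellTiter-Glo luminescence after 30 min at room temperature; AC50 from Hill fits.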

[2] = Cell Viability - LYMP2-022 (AID 987);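 also: 0% = DMSO alone and full effect = tetraoctylammonium bromide at 92 µM; nearly all actives have a fitted effect of over 55% in size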
Summary of the method: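 LYMP2-022 lymphoblastoid cells (2500/well, complete medium) were treated with compounds for 24 hours at 37 C; intracellular ATP was then read by CellTiter-Glo luminescence after 30 min at room temperature. AC50 values were derived from Hill-equation fits.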

[3] = Cell Viability - LYMP2-024 (AID 988);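 also: plate controls were DMSO only for no effect and 92 µM tetraoctylammonium bromide for full effect; nearly all actives have a fitted effect of over 60% in size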
Summary of the method: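 Human lymphoblastoid LYMP2-024 cells (2500/well) rested 5 hr, then treated with compound for 24 hr at 37 C in complete medium. Viability was measured as intracellular ATP by CellTiter-Glo luminescence. AC50 values came from Hill-equation fits.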

[4] = Cell Viability - LYMP2-026 (AID 989); also: % is scaled to controls: 0 for no effect and ±100 for the full control effect; nearly all actives have a fitted effect of over 50% in size
Summary of the method: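 Human lymphoblastoid LYMP2-026 cells, 2500/well, exposed to compound 24 h at 37 C in complete medium. Viability as intracellular ATP by CellTiter-Glo luminescence; AC50 from Hill fits of qHTS concentration-response.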

[5] = Cell Viability - LYMP1-002 - Assay at 24 hr (AID 993); also: % is scaled to controls: 0 for no effect and ±100 for the full control effect
Summary of the method: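 Human lymphoblastoid LYMP1-002 cells (2500/well) treated 24 h at 37 °C; viability as intracellular ATP by CellTiter-Glo luminescence. Tetraoctylammonium bromide as positive control; AC50 from Hill-equation fits of qHTS concentration-response.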

[6] = Cell Viability - LYMP1-002 - Assay at 40 hr (AID 994);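 also: 0% = DMSO only and full inhibition = 92 µM tetraoctylammonium bromide; nearly all actives have a fitted effect of over 60% in size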
Summary of the method: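 LYMP1-002 human lymphoblastoid cells (2500/well, complete medium) were treated with compounds for 40 hr at 37 C. Intracellular ATP was measured by CellTiter-Glo luminescence, and AC50 values came from Hill-equation fits of concentration-response data; tetraoctylammonium bromide was the positive control.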

[7] = qHTS Assay for Identification of Small Molecule Inducers of Hypoxia Response (AID 2120; active = well fitted curve in the direction sought with a large enough effect in the signal ratio, with a control signal flat, not every such curve was filed as active; the % refers to the signal ratio; also: 0% is about no effect)
Summary of the method: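 HRE-bla ME-180 cells in Opti-MEM with 0.5% dialyzed FBS, pre-plated 4-5 h, then compound titration for 17 h at 37 degrees Celsius. CCF4 loaded 2.5 h at room temperature; 460/530 nm ratio gave %Activity and AC50 for induction.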

[8] = molecular target: Androgen receptor (Homo sapiens) (UniProt P10275); assay: qHTS assay for small molecule agonists of androgen receptor signaling (AID 588515; active = well fitted curve in the direction sought with a large enough effect in the signal ratio, with a control signal flat; the % refers to the signal ratio; also: % is scaled to controls: 0 for no effect and ±100 for the full control effect); details: AR-UAS-bla HEK293, beta-lactamase ratio, agonist 16 h; active compounds read high
Chain of Androgen receptor (Homo sapiens) (P10275 whole entry, looked up): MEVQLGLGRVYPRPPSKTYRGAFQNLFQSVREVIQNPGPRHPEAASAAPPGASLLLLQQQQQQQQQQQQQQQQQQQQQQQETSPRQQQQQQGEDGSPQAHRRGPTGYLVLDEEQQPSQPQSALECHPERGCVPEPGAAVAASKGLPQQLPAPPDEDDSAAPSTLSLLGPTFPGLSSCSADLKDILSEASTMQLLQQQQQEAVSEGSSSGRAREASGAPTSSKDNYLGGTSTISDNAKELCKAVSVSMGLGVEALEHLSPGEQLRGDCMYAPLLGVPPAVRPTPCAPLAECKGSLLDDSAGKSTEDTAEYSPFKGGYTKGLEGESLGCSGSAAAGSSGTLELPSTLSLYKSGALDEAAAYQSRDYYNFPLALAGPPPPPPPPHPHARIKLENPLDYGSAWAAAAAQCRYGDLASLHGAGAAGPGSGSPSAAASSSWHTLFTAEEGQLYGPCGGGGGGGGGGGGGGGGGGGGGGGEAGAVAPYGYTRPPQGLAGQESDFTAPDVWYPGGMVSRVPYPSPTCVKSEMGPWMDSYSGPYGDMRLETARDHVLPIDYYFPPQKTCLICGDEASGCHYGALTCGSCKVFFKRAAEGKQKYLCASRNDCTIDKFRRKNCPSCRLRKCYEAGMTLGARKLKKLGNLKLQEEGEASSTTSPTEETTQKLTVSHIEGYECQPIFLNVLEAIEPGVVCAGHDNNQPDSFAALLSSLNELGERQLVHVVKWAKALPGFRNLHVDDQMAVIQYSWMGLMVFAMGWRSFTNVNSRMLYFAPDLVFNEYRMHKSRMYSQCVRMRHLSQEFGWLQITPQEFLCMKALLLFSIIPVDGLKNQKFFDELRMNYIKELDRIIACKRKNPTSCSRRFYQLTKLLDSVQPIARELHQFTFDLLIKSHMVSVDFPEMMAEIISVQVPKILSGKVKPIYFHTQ
Summary of the method: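 EC50 and efficacy came from Hill fits of titrations (up to 92 uM) normalized to 30 nM R1881 as 100% and DMSO as 0%. Compound exposure was 16 h at 37 C on AR-UAS-bla HEK293 cells, with a 405/460/530 nm CCF4 fluorescence read.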

[9] = molecular target: Estrogen receptor (Homo sapiens) (UniProt P03372); assay: qHTS assay for small molecule agonists of estrogen receptor alpha signaling (AID 588514; calls by dose curve;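 also: 0% = vehicle only and 100% = reference agonist; nearly all actives have a fitted effect of over 70% in size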)
Chain of Estrogen receptor (Homo sapiens) (P03372 whole entry, looked up): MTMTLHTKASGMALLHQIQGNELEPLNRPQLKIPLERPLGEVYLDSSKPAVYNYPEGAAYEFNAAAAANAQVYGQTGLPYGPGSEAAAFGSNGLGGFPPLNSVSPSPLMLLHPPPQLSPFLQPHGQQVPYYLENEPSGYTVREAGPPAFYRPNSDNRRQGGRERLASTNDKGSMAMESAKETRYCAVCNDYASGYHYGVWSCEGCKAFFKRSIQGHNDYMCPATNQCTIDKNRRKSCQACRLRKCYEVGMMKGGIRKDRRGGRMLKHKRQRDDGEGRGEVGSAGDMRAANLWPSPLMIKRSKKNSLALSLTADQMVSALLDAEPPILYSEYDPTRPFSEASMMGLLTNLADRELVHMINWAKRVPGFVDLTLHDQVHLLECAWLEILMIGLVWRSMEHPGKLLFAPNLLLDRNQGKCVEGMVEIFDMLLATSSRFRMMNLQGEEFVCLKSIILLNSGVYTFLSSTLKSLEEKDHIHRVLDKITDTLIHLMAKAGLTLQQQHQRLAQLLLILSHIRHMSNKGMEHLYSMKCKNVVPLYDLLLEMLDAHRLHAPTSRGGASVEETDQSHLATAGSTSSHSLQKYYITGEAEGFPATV
Summary of the method: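 ER-alpha-UAS-bla GripTite HEK293 cells, 5000/well in 2% charcoal/dextran-stripped FBS medium, treated with compound titrations 18 h at 37 C. CCF4 beta-lactamase read by fluorescence after 2 h RT; normalised to 20 nM 17-beta-estradiol (100%) and DMSO (0%), Hill fit for EC50 and efficacy.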

NCCCCCCN
inactive: Potency [1] | Potency [2] | Potency [3] | outcome [4] | Potency [5] | Potency [6] | outcome [7]

O=Cc1ccccc1Cl
inactive: Potency [1] | Potency [2] | Potency [3] | outcome [4] | Potency [5] | Potency [6] | outcome [7]

CCCCOCCOCCOCCCC
inactive: Potency [1] | Potency [2] | Potency [3] | outcome [4] | Potency [5] | outcome [7]

Cc1c(N)cccc1N
inactive: Potency [1] | Potency [2] | Potency [3] | outcome [4] | Potency [5] | outcome [7]

CC(C)(O)C(=O)O
inactive: Potency [1] | Potency [2] | Potency [3] | outcome [4] | Potency [5] | Potency [6] | outcome [7]

CCCOCC(C)O (stereo not given)
inactive: Potency [1] | Potency [2] | Potency [3] | outcome [4] | Potency [5] | Potency [6] | outcome [7] | activation [8] -4.67%

CC(C=O)Cc1ccc(C(C)(C)C)cc1 (stereo not given)
inactive: Potency [1] | Potency [3] | outcome [4] | Potency [5] | Potency [6] | outcome [7] | activation [8] 8.05%

O=[N+]([O-])c1cc(C(F)(F)F)ccc1Cl
inactive: Potency [1] | Potency [2] | Potency [3] | Potency [5] | Potency [6] | outcome [7] | activation [8] 13.2%

CCCCCCCCN
inactive: Potency [1] | Potency [2] | Potency [3] | outcome [4] | Potency [5] | outcome [7]

CCOCCO
inactive: Potency [1] | Potency [2] | Potency [3] | outcome [4] | Potency [5] | outcome [7]

Cc1c(C(=O)O)cccc1[N+](=O)[O-]
inactive: Potency [1] | Potency [2] | Potency [3] | outcome [4] | Potency [5] | Potency [6] | outcome [7] | activation [8] -4.24%

Clc1ccccn1
inactive: Potency [1] | Potency [2] | Potency [3] | outcome [4] | Potency [5] | Potency [6] | outcome [7]

Cc1ccc(Cl)cc1N
inactive: Potency [1] | Potency [2] | Potency [3] | outcome [4] | Potency [5] | Potency [6] | outcome [7]

CC(=O)CC(C)C
inactive: Potency [1] | Potency [2] | Potency [3] | outcome [4] | Potency [5] | Potency [6] | outcome [7] | activation [8] 2.1%

O=C1OC(=O)c2c(Br)c(Br)c(Br)c(Br)c21
inactive: Potency [1] | Potency [2] | Potency [3] | outcome [4] | Potency [5] | Potency [6] | outcome [7]

O=Cc1ccc(Cl)cc1
inactive: Potency [1] | Potency [2] | Potency [3] | outcome [4] | Potency [5] | Potency [6] | outcome [7] | activation [8] -1.22%

Cc1ccc(C)o1
inactive: Potency [1] | Potency [2] | Potency [3] | outcome [4] | Potency [5] | Potency [6] | outcome [7]

O=C(O)CNC(=O)c1ccc([N+](=O)[O-])cc1
inactive: Potency [1] | Potency [2] | Potency [3] | outcome [4] | Potency [5] | Potency [6] | outcome [7]

C=CCn1c(=O)n(CC=C)c(=O)n(CC=C)c1=O
inactive: Potency [1] | Potency [2] | Potency [3] | outcome [4] | Potency [5] | Potency [6] | outcome [7]

CC(=O)C1(C)CC2=C(CCCC2(C)C)CC1C (stereo not given)
inactive: Potency [1] | Potency [2] | Potency [3] | outcome [4] | Potency [5] | Potency [6] | outcome [7] | activation [8] -4.48%

O=C(O)c1ccccc1[N+](=O)[O-]
inactive: Potency [1] | Potency [2] | Potency [3] | outcome [4] | Potency [5] | Potency [6] | outcome [7]

c1ccc(Oc2ccccc2)cc1
inactive: Potency [1] | Potency [2] | Potency [3] | outcome [4] | Potency [5] | Potency [6] | outcome [7]

CC(C)C=O
inactive: Potency [1] | Potency [2] | Potency [3] | outcome [4] | Potency [5] | Potency [6] | outcome [7]

C[C@@H]1CC2(OC[C@]3(C)O[C@H]23)O[C@H]2C[C@@]3(C)[C@@H]4CC[C@H]5C(C)(C)C(O[C@@H]6OC[C@@H](O)[C@H](O)[C@H]6O)CC[C@@]56C[C@@]46CC[C@]3(C)[C@@H]12 (stereo not given in full)
inactive: Potency [2] | Potency [3] | Potency [5] | Potency [6] | outcome [7] | Potency [9]

CC/C=C1/OC(=O)c2ccccc21
inactive: Potency [1] | Potency [2] | Potency [3] | outcome [4] | Potency [5] | outcome [7] | activation [8] 15.6%

C=CC(=O)OCCCC
inactive: Potency [1] | Potency [2] | Potency [3] | outcome [4] | Potency [5] | Potency [6] | outcome [7]

O=C(O)c1ccccc1Cl
inactive: Potency [1] | Potency [2] | Potency [3] | outcome [4] | Potency [5] | outcome [7]

Nc1c(Cl)cc(Cl)cc1Cl
inactive: Potency [1] | Potency [2] | Potency [3] | outcome [4] | Potency [5] | Potency [6] | outcome [7]

CC(=O)c1cc(C)oc1C
inactive: Potency [1] | Potency [2] | Potency [3] | outcome [4] | Potency [5] | Potency [6] | outcome [7] | activation [8] -1.32%

O=CNc1ccccc1
inactive: Potency [1] | Potency [2] | Potency [3] | outcome [4] | Potency [5] | outcome [7]

O=C(Cl)c1ccccc1[N+](=O)[O-]
inactive: Potency [1] | Potency [2] | Potency [3] | outcome [4] | Potency [5] | outcome [7] | activation [8] 6.98%

CC(=O)OCCC(C)C
inactive: Potency [1] | Potency [2] | Potency [3] | outcome [4] | Potency [5] | Potency [6] | outcome [7]

COc1ccccc1[N+](=O)[O-]
inactive: Potency [1] | Potency [2] | Potency [3] | outcome [4] | Potency [5] | Potency [6] | outcome [7]

CCCC(C)CO (stereo not given)
inactive: Potency [1] | Potency [2] | Potency [3] | outcome [4] | Potency [5] | Potency [6] | outcome [7] | activation [8] -5.4%

O=C(O)/C=C/C(=O)O
inactive: Potency [1] | Potency [2] | Potency [3] | outcome [4] | Potency [5] | outcome [7]

CCCOCC(C)OCC(C)O (stereo not given)
inactive: Potency [1] | Potency [2] | Potency [3] | outcome [4] | Potency [5] | Potency [6] | outcome [7] | activation [8] 12.1%

O=C(O)CN(CC(=O)O)CC(=O)O
inactive: Potency [1] | Potency [2] | Potency [3] | outcome [4] | Potency [5] | outcome [7]

NC=O
inactive: Potency [1] | Potency [2] | Potency [3] | outcome [4] | Potency [5] | outcome [7]

C=CCCCCCCC=C
inactive: Potency [1] | Potency [2] | Potency [3] | outcome [4] | Potency [5] | Potency [6] | outcome [7]

Cc1ccccc1Br
inactive: Potency [1] | Potency [2] | Potency [3] | outcome [4] | Potency [5] | Potency [6] | outcome [7]

COC(=O)CCCC(=O)OC
inactive: Potency [1] | Potency [2] | Potency [3] | outcome [4] | Potency [5] | Potency [6] | outcome [7]

Cc1cccc(C)c1[N+](=O)[O-]
inactive: Potency [1] | Potency [2] | Potency [3] | outcome [4] | Potency [5] | Potency [6] | outcome [7]

BrC/C=C/CBr
inactive: Potency [1] | Potency [2] | Potency [3] | outcome [4] | Potency [5] | Potency [6] | outcome [7]

O=[N+]([O-])c1ccc(NCCO)c(OCCO)c1
inactive: Potency [1] | Potency [2] | Potency [3] | outcome [4] | Potency [5] | Potency [6] | outcome [7]

Cc1ccc(C)c(O)c1
inactive: Potency [1] | Potency [2] | Potency [3] | outcome [4] | Potency [5] | Potency [6] | outcome [7]

O=Cc1cccc(Br)c1
inactive: Potency [1] | Potency [2] | Potency [3] | outcome [4] | Potency [5] | Potency [6] | outcome [7]

CC1(N)CCC(C(C)(C)N)CC1 (stereo not given)
inactive: Potency [1] | Potency [2] | Potency [3] | outcome [4] | Potency [5] | Potency [6] | outcome [7]

CCC(C)=O
inactive: Potency [1] | Potency [2] | Potency [3] | outcome [4] | Potency [5] | Potency [6] | outcome [7]

Nc1nc(-c2ccccc2)cs1
inactive: Potency [1] | Potency [2] | Potency [3] | outcome [4] | Potency [5] | Potency [6] | outcome [7]

CN(C)c1cccc(O)c1
inactive: Potency [1] | Potency [2] | Potency [3] | outcome [4] | Potency [5] | Potency [6] | outcome [7]

CC(=O)OC(C)=O
inactive: Potency [1] | Potency [2] | Potency [3] | outcome [4] | Potency [5] | Potency [6] | outcome [7]

C1CCOC1
inactive: Potency [1] | Potency [2] | Potency [3] | outcome [4] | Potency [5] | Potency [6] | outcome [7]

C1CCCC1
inactive: Potency [1] | Potency [2] | Potency [3] | outcome [4] | Potency [5] | Potency [6] | outcome [7]

O=C(O)c1c(Cl)cccc1Cl
inactive: Potency [1] | Potency [2] | Potency [3] | outcome [4] | Potency [5] | Potency [6] | outcome [7]

CC(=O)CCc1ccccc1
inactive: Potency [1] | Potency [2] | Potency [3] | outcome [4] | Potency [5] | Potency [6] | outcome [7]

O=[N+]([O-])c1ccc(Cl)cc1Cl
inactive: Potency [1] | Potency [2] | Potency [3] | outcome [4] | Potency [5] | Potency [6] | outcome [7]
